For 14 compounds, Potency, activity change, positive = activation and max response results are on record in PubChem BioAssay (Tox21).

The nature of assay [1]: qHTS assay to identify small molecule agonists of H2AX (AID 1224845; active = well fitted activation curve with a large enough effect in the signal ratio in the repeat runs, not every such curve was filed as active; the % refers to the signal ratio; also: potency is read from the fitted curve at half-maximal effect). A digest of the protocol:
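Phospho-H2AX Ser139 measured by HTRF (ex 320 nm; em 665 and 620 nm) after 24 hr antibody incubation. Compounds, 15 concentrations, 0.76% DMSO, were applied to CHO-K1 cells for 3hr at 37C before lysis.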
(In general: In qHTS, concentration-response curves come from the screen itself.)

A short description of assay [2]: qHTS assay to identify small molecule agonists of the hypoxia (HIF-1) signaling pathway (AID 1224846; active = well fitted activation curve with a large enough effect in the signal ratio in the repeat runs, not every such curve was filed as active; the % refers to the signal ratio; also: % is scaled to controls: 0 for no effect and ±100 for the full control effect). A digest of the protocol:
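HRE-bla ME-180 beta-lactamase reporter cells in medium with 0.5% dialyzed FBS, pre-incubated 5 h then exposed to compounds 17 h at 37C, 5% CO2; reporter induction read with CCF4-AM FRET substrate.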

A short description of assay [3]: qHTS assay to identify small molecule agonists of H2AX - cell viability counter screen (AID 1224847; calls by dose curve; also: nearly all actives have a fitted effect of over 30% in size; also: potency is read from the fitted curve at half-maximal effect). The method, boiled down: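 Cells plated first: CHO-K1, 1000 per well in 10% FBS medium, incubated overnight at 37C. Then 15-point compound titration added (final DMSO 0.76%) for 3 hr. Finally CellTiter-Glo added and luminescence read.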
A short description of assay [4]: qHTS assay to identify small molecule antagonists of the estrogen related receptor (ERR) signaling pathway from Tox21 library (AID 1224848). Also: % is scaled to controls: 0 for no effect and ±100 for the full control effect; nearly all actives have a fitted effect of over 50% in size. The method, boiled down: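 Reading was by luminescence 30 min after ONE-Glo addition. Before that, ERR cells at 2,000 per well had rested 6 h at 37 C/5% CO2 and then received pin-tooled compounds in DMSO for 18 h at 37 C.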

The nature of assay [5]: qHTS assay to identify small molecule agonists of the estrogen related receptor (ERR) signaling pathway from Tox21 library (AID 1224849; calls by dose curve; also: % is scaled to controls: 0 for no effect and ±100 for the full control effect; nearly all actives have a fitted effect of over 15% in size). The note with it: ERR reporter cell line, ONE-Glo luciferase, 18 h; at 92.4 µM (top of the series) unless noted. A digest of the protocol:
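ERR reporter cells (NTP line) pre-incubated 6 hours at 37 C, then exposed to compounds for 18 hours at 37 C. ONE-Glo luciferase luminescence was read after 30 minutes at room temperature.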

A short description of assay [6]: qHTS RealTime-Glo MT Cell Viability Assay in HepG2 cells - 24 hour (AID 1224867). Also: nearly all actives have a fitted effect of over 50% in size. Also: potency is read from the fitted curve at half-maximal effect. The method, boiled down: (§1)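 Viability was tracked continuously by NanoLuc luminescence from prosubstrate reduced by living HepG2 cells, at successive time points over 40 h of compound exposure. Cells with reagent were preincubated 5 h at 37 °C before compound addition.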
Assay [7] in a line: qHTS RealTime-Glo MT Cell Viability Assay in HEK293 cells - 32 hour (AID 1224868). Also: nearly all actives have a fitted effect of over 50% in size. Also: potency is read from the fitted curve at half-maximal effect. The method, boiled down:
(§2)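 Viability tracked continuously by luminescence as live cells reduce a prosubstrate for NanoLuc; HEK293 cells preincubated 5 h, compound-treated at 37 C, and read at 0, 8, 16, 24, 32 and 40 h.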

Assay [8] can be described thus: A CellTox Green Cytotoxicity Assay to monitor cytotoxicity in HEK293 cells - 0 hour (AID 1224869). Also: % is scaled to controls: 0 for no effect and ±100 for the full control effect; nearly all actives have a fitted effect of over 50% in size. The method, boiled down:
(§3)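 HEK293 cells, 600/well, were preincubated 5 hours and then exposed to compounds at 37 C for up to 40 hours. A cell-impermeant cyanine dye staining dead-cell DNA was read by fluorescence at 0, 8, 16, 24, 32 and 40 h time points.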

Assay [9] in a line: qHTS RealTime-Glo MT Cell Viability Assay in HepG2 cells - 40 hour (AID 1224870). A digest of the protocol: (§4)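 Real-time viability: cells seeded at 600 per well together with NanoLuc and cell-permeant prosubstrate, compounds added after 5 h incubation. Luminescence tracked at 0, 8, 16, 24, 32 and 40 h of exposure.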
Assay [10] can be described thus: A CellTox Green Cytotoxicity Assay to monitor cytotoxicity in HEK293 cells - 40 hour (AID 1224871). Also: nearly all actives have a fitted effect of over 45% in size. Also: potency is read from the fitted curve at half-maximal effect. A digest of the protocol: as §3
Assay [11] in a line: qHTS RealTime-Glo MT Cell Viability Assay in HEK293 cells - 16 hour (AID 1224872). Also: nearly all actives have a fitted effect of over 50% in size. Also: potency is read from the fitted curve at half-maximal effect. A digest of the protocol:
as §2

Assay [12] is described as follows: qHTS RealTime-Glo MT Cell Viability Assay in HepG2 cells - 8 hour (AID 1224873). Also: nearly all actives have a fitted effect of over 55% in size. Also: potency is read from the fitted curve at half-maximal effect. The method, boiled down:
as §4

Assay [13] in a line: qHTS RealTime-Glo MT Cell Viability Assay in HEK293 cells - 40 hour (AID 1224874). Also: nearly all actives have a fitted effect of over 50% in size. Also: potency is read from the fitted curve at half-maximal effect. As to max response: % is scaled to controls: 0 for no effect and ±100 for the full control effect. The note with it: RealTime-Glo luminescence; max response: active compounds read low. The method, boiled down: (§5)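 600 cells/well were plated with the nonlytic NanoLuc/prosubstrate reagent, pre-incubated 5 h, then given 23 nL of compound in DMSO. Incubation at 37 C for 40 h, with luminescence from viable-cell-reduced substrate read repeatedly from 0 h.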

Assay [14] can be described thus: A CellTox Green Cytotoxicity Assay to monitor cytotoxicity in HEK293 cells - 24 hour (AID 1224875). Also: nearly all actives have a fitted effect of over 45% in size. Also: potency is read from the fitted curve at half-maximal effect. As to activity change: % is scaled to controls: 0 for no effect and ±100 for the full control effect. The method, boiled down: as §3
Assay [15] can be described thus: A CellTox Green Cytotoxicity Assay to monitor cytotoxicity in HepG2 cells - 16 hour (AID 1224876). Also: nearly all actives have a fitted effect of over 45% in size. Also: potency is read from the fitted curve at half-maximal effect. A digest of the protocol:
(§6)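 HepG2 cells, 600/well, preincubated 5 h with CellTox Green dye, then exposed to Tox21 compounds in DMSO at 37 C for up to 40 h. Dead-cell DNA fluorescence read at the indicated time point.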

A short description of assay [16]: qHTS RealTime-Glo MT Cell Viability Assay in HepG2 cells - 32 hour (AID 1224877). Also: % is scaled to controls: 0 for no effect and ±100 for the full control effect; nearly all actives have a fitted effect of over 55% in size. The method, boiled down: as §1
Assay [17] is described as follows: A CellTox Green Cytotoxicity Assay to monitor cytotoxicity in HepG2 cells - 24 hour (AID 1224878). Also: nearly all actives have a fitted effect of over 45% in size. Also: potency is read from the fitted curve at half-maximal effect. As to Cytotoxicity: % is scaled to controls: 0 for no effect and ±100 for the full control effect. A digest of the protocol:
as §6

Assay [18] can be described thus: A CellTox Green Cytotoxicity Assay to monitor cytotoxicity in HepG2 cells - 40 hour (AID 1224879). Also: nearly all actives have a fitted effect of over 40% in size. Also: potency is read from the fitted curve at half-maximal effect. The method, boiled down:
as §6

Assay [19] is described as follows: qHTS RealTime-Glo MT Cell Viability Assay in HEK293 cells - 0 hour (AID 1224880). A digest of the protocol:
as §5

A short description of assay [20]: qHTS assay to identify small molecule agonists of the hypoxia (HIF-1) signaling pathway - cell viability counter screen (AID 1224844; calls by dose curve). The method, boiled down:
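HRE-bla ME-180 cells, 2,000/well in 0.5% dialyzed FBS medium, treated 17 h at 37C with compounds. Viability read in the same wells as the bla reporter, by CellTiter-Glo luminescence after 30 min at room temperature.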

Values joined by “and” are separate entries in the source; they are usually repeats but may differ in a detail not shown here. Identical values can stand only once. Values without a mark were called inactive. Records with an inconclusive call do not appear. Active and inactive are the calls of the source. Unless noted, calls follow the shape of the dose curve; as a rule, active = well fitted curve in the direction sought with a large enough effect in the repeat runs; inconclusive = weak or mixed curves; inactive = no such curve, though single readings can be large; an effect the other way counts as inactive or inconclusive.

Turning to `COP(=S)(OC)Oc1nc(Cl)c(Cl)cc1Cl`, the Potency result in [1], in [2], in [3], in assay [4], in assay [6] and in assay [7] was “inactive” each time. Moreover, the Potency result in assay [8], in assay [9], in assay [10], in assay [11], in assay [12] and in assay [14] was “inactive” each time. The Potency entry in assay [15], in assay [16], in assay [17], in assay [18] and in assay [19] was “inactive” throughout. Further, the activity change, positive = activation in assay [5] is -11.3%. Besides, in assay [13], the max response was -0.946%.

Regarding `O=[N+]([O-])[O-].[Tl+]`, the Potency result in [1], in assay [2], in [3], in assay [6], in assay [8] and in assay [9] was “inactive” throughout. Besides, the Potency result in assay [10], in assay [11], in assay [12], in assay [15], in [17] and in assay [18] was “inactive” each time. Moreover, the Potency result in assay [19] is “inactive”.

Regarding `ClC1=C(Cl)[C@]2(Cl)[C@H]3[C@H]([C@@H]4C=C[C@H]3C4)[C@@]1(Cl)C2(Cl)Cl`, the Potency is 43.6 µM (active) in [20]; 89.8 µM (active) in [3]; 54.9 µM (active) in assay [6]; 48.9 µM (active) and 49 µM (active) in assay [7]; 54.9 µM (active) and 49 µM (active) in [10]; 43.6 µM (active) and 38.9 µM (active) in assay [11]. The Potency is 49 µM (active) in [12]; 48.9 µM (active) and 43.6 µM (active) in assay [13]; 48.9 µM (active) and 49 µM (active) in assay [14]; 54.9 µM (active) in assay [15]; 54.9 µM (active) in [17]; 54.9 µM (active) in assay [18]. Also, the Potency result in assay [8], in [9] and in [19] was “inactive” in each case.

Regarding `Cc1cc2c3c(c1)C(c1ccccc1)=N[C@@H](NC(=O)c1ccncc1)C(=O)N3CC2`, the Potency result in assay [1], in assay [2], in assay [3], in assay [4], in [6] and in assay [7] was “inactive” each time. Further, the Potency result in assay [8], in assay [9], in assay [10], in [11], in assay [12] and in [14] was “inactive” throughout. Besides, the Potency result in assay [15], in assay [16], in [17], in assay [18] and in [19] was “inactive” in each case. Also, in [5], the activity change, positive = activation was -15.6%. For the same compound, the max response in [13] is -16.5%.

As to `CC(C)=CC1C(C(=O)OC(C#N)c2cccc(Oc3ccccc3)c2)C1(C)C` (stereo unspecified), the Potency result in assay [1], in assay [2], in [3], in assay [4], in assay [6] and in [7] was “inactive” throughout. In addition, the Potency result in assay [8], in assay [9], in assay [10], in assay [11], in assay [12] and in [14] was “inactive” in each case. Besides, the Potency result in assay [15], in assay [18] and in assay [19] was “inactive” each time. Also, in [5], the activity change, positive = activation was -9.74%. In addition, in assay [13], the max response is -3.44%.

Regarding `CC#C[C@]1(O)CC[C@H]2[C@@H]3C[C@H](C)C4=CC(=O)CC[C@]4(C)[C@H]3CC[C@@]21C`, the Potency in [1] was 7.8 µM (active). The Potency entry in assay [2], in assay [3], in assay [6], in assay [8], in [9] and in assay [10] was “inactive” each time. Besides, the Potency result in assay [11], in assay [12], in assay [14], in [15], in [16] and in [17] was “inactive” in each case.

On to `O=S(=O)(NS(=O)(=O)C(F)(F)F)C(F)(F)F`, for which the Potency result in [1], in [8], in assay [9], in [12], in assay [16] and in assay [19] was “inactive” each time. Further, the Potency in assay [3] is 56.5 µM (active); in assay [7], 1.94 µM (active); in assay [13], 1.94 µM (active); in [17], 48.9 µM (active); in [18] it was 48.9 µM (active).

On to `CO/N=C(\C(=O)OC)c1ccccc1CO/N=C(\C)c1cccc(C(F)(F)F)c1`, for which the Potency entry in assay [1], in assay [6], in assay [8], in assay [9], in assay [12] and in assay [14] was “inactive” throughout. In addition, the Potency entry in assay [15], in assay [16], in assay [17] and in assay [18] was “inactive” each time. Besides, the Potency in assay [3] is 2.01 µM (active); in [7], 12.3 µM (active); in [10], 6.92 µM (active); in assay [13] it was 6.16 µM (active).

Regarding `CN1CCc2cc(Cl)c(O)cc2[C@H]2c3ccccc3CC[C@@H]21`, the Potency result in assay [2], in assay [3], in assay [4], in assay [6], in [9] and in [10] was “inactive” each time. Also, the Potency entry in [12], in assay [14], in assay [15], in [16], in [18] and in [19] was “inactive” each time. Moreover, in assay [5], the activity change, positive = activation is 0.522% [at 42.5 µM].

For `CCC(C)Nc1c([N+](=O)[O-])cc(C(C)(C)C)cc1[N+](=O)[O-]` (stereo unspecified), the Potency entry in assay [1], in [2], in [4], in [6], in [7] and in assay [8] was “inactive” throughout. Further, the Potency result in [9], in [10], in [12], in assay [14], in [15] and in [16] was “inactive” in each case. The Potency result in assay [18] and in assay [19] was “inactive” in each case. In assay [5], the activity change, positive = activation was 11.9%. Also, the max response in [13] was -8.53%.

`CC(C)c1c(CN(C)C(C)Cc2ccccc2)n(C)n(-c2ccccc2)c1=O` (stereo unspecified): the Potency result in assay [2], in assay [3], in [6], in assay [8], in [9] and in assay [10] was “inactive” each time. For the same compound, the Potency entry in [12], in [14], in [15], in [16], in assay [17] and in assay [18] was “inactive” in each case. Also, in [19], the Potency entry is “inactive”.

In the case of `CN`, the Potency entry in assay [2], in [3], in assay [8], in assay [9], in assay [10] and in assay [11] was “inactive” in each case. Also, the Potency entry in [12], in assay [14], in assay [15], in assay [16], in assay [17] and in [18] was “inactive” in each case. For the same compound, the Potency result in assay [19] is “inactive”.

Regarding `O=C(N[C@@H]1N=C(c2ccccc2F)c2cccc3c2N(CC3)C1=O)c1cc2ccccc2[nH]1`, the Potency entry in assay [3], in assay [7], in [11] and in assay [19] was “inactive” throughout. Also, the Potency was 6.01 µM (active) in assay [10]; 5.35 µM (active) in assay [14]; 21.3 µM (active) in assay [15]; 21.3 µM (active) in [17]; 9.52 µM (active) in [18]. Besides, the max response in assay [13] is -2.71%.

Consider `CCOP(=S)(NC(C)C)Oc1ccccc1C(=O)OC(C)C` (stereo unspecified), for which the Potency result in [1], in assay [8], in assay [10], in [12], in [15] and in assay [17] was “inactive” in each case. Also, the activity change, positive = activation in assay [5] was -39.6%. For the same compound, the Potency in [7] is 43.6 µM (active); in [13], 43.6 µM (active); in assay [18], 38.9 µM (active).
